The source made the active and inactive calls. The rule behind the calls is not given here.
Potency is the fitted concentration of half-maximal effect.

The test system of this assay is HIV-1 nucleocapsid protein NCp7 (binding to TG oligonucleotide). Put plainly: HIV Nucleocapsid (AID 346).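 Note: potency is for inhibitors that block NC binding and lower polarization.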 Conditions: HIV-1 NC / fluorescein-TGTGTGTG probe, fluorescence polarization. The gist of the method:
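HIV-1 NC (100 nM) binding to fluorescein-labelled ssDNA TG4xF (10 nM) in Hepes pH 7.5, 250mM NaCl, 1uM ZnCl2, TCEP and 2-mercaptoethanol; compounds pin-transferred, 1 hr room temperature, fluorescence polarization read on CCD imager.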
With `COc1ccc(-c2nc3cnc(N4CCN(C)CC4)nc3n(Cc3ccc(F)cc3)c2=O)cc1`, the Potency is > 20 µM (inactive).
Regarding `COc1cccc(Cn2c(=O)c(-c3ccc(Cl)cc3)nc3cnc(N4CCNCC4)nc32)c1`, the Potency is > 20 µM (inactive).
The same measure for `CS(=O)(=O)N1CCC[C@@]2(CCN(Cc3nccs3)C2)C1`: > 20 µM (inactive); for `COc1ccc(-n2c(=O)cnc3cnc(Nc4ccccc4)nc32)cc1`: > 4 µM (inactive).
With `O=C(c1cnccn1)N1CCC[C@@]2(CCN(Cc3nccs3)C2)C1`, the Potency is > 20 µM (inactive).
The same measure for `COCCn1c(=O)c(-c2cc(F)cc(F)c2)nc2cnc(N3CCN(C)CC3)nc21`: > 20 µM (inactive); for `CC(C)NC(=O)N1CC[C@@]2(CCCN(S(C)(=O)=O)C2)C1`: > 20 µM (inactive); for `c1ccc2c(N3CCNCC3)nc(-c3ccc4c(c3)OCO4)nc2c1`: > 20 µM (inactive).
For `Cc1nc2cnc(N3CCN(C)CC3)nc2n(Cc2ccc(F)cc2)c1=O` the value was > 20 µM (inactive).
The same measure for `COc1cccc(Nc2ncc3nc(CCc4ccccc4)c(=O)n(C4CC4)c3n2)c1`: > 4 µM (inactive); for `COc1ccccc1CNc1ccnc(-c2ccccc2Cl)n1`: > 20 µM (inactive); for `N#Cc1cccc(NC(=O)N2CC[C@@]3(CCCN(C(=O)c4cc(C(F)(F)F)cc(C(F)(F)F)c4)C3)C2)c1`: > 20 µM (inactive).
On to `Cn1cccc1C(=O)N1CCC2(CCCN(c3ncccn3)C2)CC1`, for which the Potency is > 20 µM (inactive).
`O=C(c1ccco1)N1CCC2(CC1)CN(c1cccc(-c3ccccc3)c1)C2`: the Potency was > 20 µM (inactive).
For `O=C(Oc1ccccc1)N1CCC2(CC1)CN(c1ncccn1)C2`, the Potency was > 20 µM (inactive).
The same measure for `O=S(=O)(c1ccccc1)N1CCC2(CCCN(c3ccccc3)C2)CC1`: > 20 µM (inactive); for `COc1ccc(C(=O)N2CCC3(CCCN(c4ccncc4)C3)CC2)cc1`: > 20 µM (inactive).
For `Cc1cnc(CNc2ncnc3ccc(-c4ccccc4Cl)cc23)cn1` the value was > 20 µM (inactive); for `CN(Cc1ccco1)c1cc(-c2ccccc2Cl)ncn1`, > 20 µM (inactive).
For `O=S(=O)(c1ccccc1)N1CCC2(CCN(C(c3ccccc3)c3ccccc3)CC2)CC1` the value was > 20 µM (inactive); for `CN(C)c1ccc(-c2ccc3ncnc(N(C)Cc4ccco4)c3c2)cc1`, > 20 µM (inactive).
As for `COCCn1c(=O)c(-c2cn(C)c3ccccc23)nc2cnc(OCc3ccccc3)nc21`, the Potency was > 20 µM (inactive).
For the compound `COc1ccccc1CNc1nc(-c2cccnc2)nc2ccccc12`, the Potency was > 20 µM (inactive).
For `Cc1ccccc1-c1nc(NCc2cccnc2)c2ccccc2n1` the value was > 20 µM (inactive).
On to `CC(=O)N1CCC[C@@]2(CCN(c3ncccn3)C2)C1`, for which the Potency was > 20 µM (inactive).
For `COc1cccc(-c2cc(NCc3ccccc3)ncn2)c1`, the Potency is > 20 µM (inactive).
For `O=C(Nc1cccc(F)c1)N1CC[C@@]2(CCCN(C(=O)c3ccncc3)C2)C1` the value was > 20 µM (inactive); for `Clc1ccccc1-c1nc(NCCN2CCOCC2)c2ccccc2n1`, > 20 µM (inactive).
In the case of `CNc1ncnc2ccc(-c3ccccc3C)cc12`, the Potency was > 20 µM (inactive).
Take `Cn1c(=O)c(CCc2ccccc2)nc2cncnc21`: the Potency was > 20 µM (inactive).
`COc1ccccc1CNc1ncncc1-c1ccccc1C`: the Potency is > 20 µM (inactive).
In the case of `O=C(c1cccc(F)c1)N1CCC2(CCCN(C(c3ccccc3)c3ccccc3)C2)CC1`, the Potency was > 20 µM (inactive).
`N#CCCn1c(=O)c(-c2cccs2)nc2cnc(Oc3ccccc3)nc21`: the Potency was > 20 µM (inactive).
On to `c1csc(CNc2ccnc(-c3ccc4c(c3)OCO4)n2)c1`, for which the Potency is > 20 µM (inactive).
The same measure for `c1cncc(CNc2ncncc2-c2ccc3c(c2)OCO3)c1`: > 20 µM (inactive); for `COc1ccccc1-c1nc(N2CCOCC2)c2ccccc2n1`: > 20 µM (inactive); for `COc1cccc(Cn2c(=O)c(-c3cccs3)nc3cnc(Nc4ccccc4)nc32)c1`: > 20 µM (inactive).
The same measure for `CN(C)c1ncnc2ccc(-c3cccc(C#N)c3)cc12`: > 20 µM (inactive).
The same measure for `O=c1cnc2cnc(N3CCNCC3)nc2n1CCc1ccccc1`: > 20 µM (inactive).
As to `COc1cccc(-c2ccc3ncnc(N4CCN(C)CC4)c3c2)c1`, the Potency was > 20 µM (inactive).

Source of the values: PubChem BioAssay (NCATS).
